# Assay results: PubChem BioAssay (NCI)
# “And” between values parts separate entries of the source, which are not always exact repeats. Equal values may be shown once. Compounds without any hit were thinned out: in the full panel of roughly 83,000, 20% have a hit.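 Interpretation: 100, growth as untreated; towards 0, rising growth inhibition; 0, no net growth; 0 to -100, cell death. Compounds scoring below 10 were considered active.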 Values without a mark were called inactive. The source made the active and inactive calls.
# System: MDA-MB-468 breast
# Experiment: NCI-60 one-dose screen, 48 h (100 = growth as untreated, 0 = no growth, -100 = all killed)
# Details: 10 µM unless noted
row,SMILES,growth
1,CCOC(=O)c1cc(C(=O)OCC)c(C)nc1C,109%
2,O=C(Nc1ccc(-n2ccc3c(NC(=O)c4ccccc4)ncnc32)cc1)c1cccc(C(F)(F)F)c1,58.6%
3,O=C1/C(=C/c2ccc(-c3ccc(Cl)cc3)o2)SC(=S)N1CCc1ccc(O)cc1,87%
4,O=C(O)c1ccc[n+](CC(=O)N2CCN(c3cc4c(cc3F)c(=O)c(C(=O)O)cn4C3CC3)CC2)c1,81.4%
5,CN1c2ccccc2Sc2cc(/C=N/Nc3ccnc4cc(Cl)ccc34)ccc21,52.7%
6,CCOc1ccccc1-c1cc(-c2cccs2)c(C#N)c(=O)[nH]1,2.06% (active)
7,CCc1ccccc1NC(=O)c1sc2nc3c(cc2c1N)CCCC3,43%
8,Nc1cc2c(cc1N)-c1cc(N)c(N)cc1C2,105%
9,CC(=O)c1ccc(N2C(=O)c3ccc(Oc4ccccc4)cc3C2=O)cc1,105%
10,Nc1ncnc2c1ncn2C1OC(COP(=O)(O)O)C(O)C1O (stereo not given),102%
11,O=c1c2ccccc2sc2c(NCCCNCCO)nc3ccccc3c12,-57.3% (active)
12,O=CN/N=C/c1ccc(Cl)c([N+](=O)[O-])c1,-11.6% (active)
13,COc1cc(/C=C/C(=O)c2ccc(Nc3ncnc4cc(OC)c(OC)cc34)cc2)cc(OC)c1,101%
14,O=c1oc2ccccc2cc1C1=NN=C(SCc2ccccc2)SC1,118%
15,COc1ccc2c(c1)nc(N)c1c3cccnc3cn21,13.4%
16,O=C(/C(=C/c1ccccc1)CBr)c1ccccc1,-10% (active)
17,OCCN1CCN(CC/C=C2\c3ccccc3Sc3ccc(Cl)cc32)CC1,-97.1% (active)
18,Cc1ccc(NC(=O)CCl)cc1Cl,108%
19,CC(=O)Oc1c(Cl)cccc1-c1ccccc1,100%
20,CCC1CCc2nc3sc(C(=O)Nc4ccccc4C)c(N)c3cc2C1 (stereo not given),-0.179% (active)

row,SMILES,growth
1,COc1ccc(N)c(N)c1,84%
2,Oc1[nH]c2ccc(Cl)cc2c1N=Nc1nc(N=Nc2c(O)[nH]c3ccc(Cl)cc23)nc(N2CCCCC2)n1,18.1%
3,S=C=Nc1ccc(N2CCOCC2)cc1,87%
4,C=C(C)[C@@H]1CC[C@]2(COC(=O)c3cccnc3)CC[C@]3(C)[C@H](CC[C@@H]4[C@@]5(C)CCCN(C(=O)c6cccnc6)C(C)(C)[C@@H]5CC[C@]43C)[C@@H]12,23.3%
5,O=S(=O)(NCC[C@@H]1C[C@H]1c1ccc2ccccc2c1)c1ccc(C(F)(F)F)cc1,72.3%
6,NNC(=O)c1ccccc1N,94.8%
7,CN1CCN(Cc2ccc(NC(=O)c3ccc(C#N)c(C#Cc4cnc(N)c5ncccc45)c3)cc2C(F)(F)F)CC1,98%
8,C=CCNC(=S)NN,56.5%
9,Cc1c(Cl)cccc1C(=O)Nc1nc2c(s1)CN(C(=O)c1ccc(C(F)(F)F)cc1)CC2,17.7%
10,OC(COc1cccc2ccccc12)CN1CCN(c2ccc(Cl)cc2)CC1 (stereo not given),58.7% and 96.8%
11,Cc1ccc(C(=O)NN2C(=O)CSC2c2cccc([N+](=O)[O-])c2)cn1 (stereo not given),105%
12,CC(=O)Nc1ccc2cc3ccc(NC(C)=O)cc3nc2c1,56.5%
13,COc1cc2nc(Cl)nc(Nc3cccc(C(=O)/C=C/c4ccccc4)c3)c2cc1OC,68.9%
14,C=CCn1c(SCC(=O)Nc2ccc(C(=O)/C=C/c3ccc(OC)cc3)cc2)nnc1-c1ccccc1,93.9%
15,O=C1/C=C/[C@@H](O)[C@@H]2C[C@@H](O)C[C@H]2/C=C/CCC[C@@H](C(F)(F)F)O1,-40.7% (active)
16,CCCCCCNC(=O)Oc1ccc(/C(=C(/C)c2ccc(Cl)cc2)c2ccc(OCCN3CCCCCC3)cc2)cc1,35.9%
17,COc1cc(C(C)(C)C)cc(OC)c1C(O)(c1c(OC)cc(C(C)(C)C)cc1OC)c1c(OC)cc(C(C)(C)C)cc1OC,-88.3% (active)
18,Cc1ccccc1NC(=O)N/C(N)=N/c1nc2ccccc2s1,1.56% (active)
19,COc1cnc2c(c1)C(=O)c1c-2n(CCCn2ccnc2)c(=O)c2cc(OC)c(OC)cc12,-25.7% (active)
20,Nc1ncnc2c1c(C(F)(F)F)cn2[C@@H]1O[C@H](CO)[C@@H](O)[C@H]1O,-41.1% (active)
